PubChem BioAssay
Calls of active or inactive are those of the source.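 How the source made its calls: active means primary screen hit whose calcium fluorescence ratio, in both repeats, exceeds the weak agonist control mean by 3 SD; inactive means the rest.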

tested on: TRPC4 beta (transient receptor potential cation channel C4), mouse; test: potentiation of DAMGO EC20 TRPC4 response – cell-based, Fluo-4, HEK293 TRPC4beta/mu-opioid, confirmation (AID 2555); settings: DAMGO EC20, Fluo-4 calcium flux, at 10 µM; stronger effect = higher value

**Q.** With `Cc1ccc(C)c(N(CC(=O)NC2CCCC2)C(=O)c2csnn2)c1` as the compound, how does the outcome read?
**A.** inactive

**Q.** How did the outcome turn out when `Cc1ccc(-n2c(N)cc(=O)nc2SCC(=O)N2CCN(c3ccccc3)CC2)cc1` was run?
**A.** inactive

**Q.** Which potentiation does the source give for `N=c1c(C(=O)NCC2CCCO2)cc2c(=O)n3ccccc3nc2n1Cc1ccc(Cl)cc1` (stereo not given) here?
**A.** 57% (active)

**Q.** For `CN(CCNC(=O)c1ccc(/C=N/O)nc1)Cc1ccccc1`, which potentiation is on record?
**A.** 8% (active)

**Q.** With `CCOC(=O)C1=C(CNCCc2ccc(Cl)cc2)NC(=O)NC1c1cccc([N+](=O)[O-])c1` (stereo not given) as the compound, how does the outcome read?
**A.** inactive

**Q.** How did the outcome turn out when `O=C(NCC(c1ccco1)N1CCc2ccccc2C1)c1ccc(F)cc1` (stereo not given) was run?
**A.** inactive

**Q.** How did the potentiation turn out when `CCCc1c(-c2ccc(O)cc2)nn(-c2ccc(O)cc2)c1-c1ccc(O)cc1` was run?
**A.** 20% (active)

**Q.** How did the outcome turn out when `Cc1ccc(-c2c(C(=O)N/N=C/c3ccc(OC(C)C)cc3)nnn2-c2nonc2N)cc1` was run?
**A.** inactive

**Q.** `CCOC(=O)CSc1nc2ccccc2c(=O)n1C1CCCC1` was tested. Which outcome did it give?
**A.** inactive

**Q.** For `CCN1C(=O)/C(=C/C=C2\N(CC)c3cc(S(=O)(=O)N(C)C)ccc3N2c2ccccc2)SC1=S`, which potentiation is on record?
**A.** 13% (active)

**Q.** With `CCCCn1c(N)c(N(CCOC)C(=O)c2ccc(-c3ccc(C(C)=O)cc3)o2)c(=O)[nH]c1=O` as the compound, how does the outcome read?
**A.** inactive

**Q.** `CC(C)CN(C(=O)C1CC1)c1c(N)n(Cc2ccccc2)c(=O)[nH]c1=O` was tested. Which outcome did it give?
**A.** inactive

**Q.** `CCOC(=O)CC(NS(=O)(=O)c1ccc(OC)c(C)c1)c1cccc([N+](=O)[O-])c1` (stereo not given) was tested. Which outcome did it give?
**A.** inactive

**Q.** `Clc1ccc2nc(CN3CCCc4ccccc43)cn2c1` was tested. Which potentiation did it give?
**A.** 12% (active)

**Q.** Which potentiation does the source give for `Cc1cc(Cl)ccc1OC(C)C(=O)Nc1ccccc1N1CCOCC1` (stereo not given) here?
**A.** 25% (active)
